SMILES strings stand for the structures. Several values for one entry are separate records, joined by “and”; a condition that tells them apart may be missing. Equal entries are not always repeated. Results filed as inconclusive are left out. Activity calls are given as the source filed them. Unless noted, the call rests on the fitted dose curve; in most records, active means well fitted curve in the direction sought with a large enough effect; inconclusive means small, poorly fitted or top-dose-only effect, or another doubt; inactive means no such curve, though single readings can be large; an effect the other way counts as inactive or inconclusive.

A short description of experiment [1]: qHTS assay for small molecule antagonists of peroxisome proliferator-activated receptor delta signaling (AID 588535; active means well fitted inhibition curve with a large enough effect in the signal ratio, with a control signal flat, not every such curve was filed as active; the % refers to the signal ratio;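 on max response: cells co-treated with a PPAR-delta agonist as stimulator during compound exposure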). To be noted: HEK293T PPARd-UAS-bla, beta-lactamase FRET ratio, 18 h; 460 nm channel. The gist of the method: (§1)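 Cells were seeded at 4000 per well in assay medium containing 2% charcoal/dextran FBS and held 5 hrs at 37 C. Compounds were then added for 18 hrs. CCF4 substrate was applied for 2 hrs at room temperature before fluorescence reading.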
In general terms: In qHTS, concentration-response curves come from the screen itself.

Experiment [2] addresses Peroxisome proliferator-activated receptor delta (Homo sapiens) (UniProt Q03181). The description is as above. The conditions noted are these: HEK293T PPARd-UAS-bla, beta-lactamase FRET ratio, 18 h; series mostly up to 76.7 µM. The gist of the method:
as §1

The target of experiment [3] is Peroxisome proliferator-activated receptor gamma (Homo sapiens) (UniProt P37231). Put plainly: qHTS assay for small molecule agonists of peroxisome proliferator-activated receptor gamma signaling (AID 588536; active means well fitted curve in the direction sought with a large enough effect in the signal ratio, with a control signal flat, not every such curve was filed as active; the % refers to the signal ratio;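 further: 0% = DMSO basal wells and 100% = rosiglitazone at 2 µM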). To be noted: HEK293 PPARg-UAS-bla, beta-lactamase ratio, 16 h, percent of rosiglitazone response, DMSO as zero; series mostly up to 76.7 µM. The gist of the method: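 Ratiometric blue/green fluorescence (405 nm excitation; 460 and 530 nm emission) from CCF4-loaded HEK293 reporter cells serves as signal. Exposure to test compounds lasts 16 h at 37 C in medium containing 1% charcoal/dextran-treated serum.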
Sequence of Peroxisome proliferator-activated receptor gamma (Homo sapiens) (P37231 whole entry, looked up): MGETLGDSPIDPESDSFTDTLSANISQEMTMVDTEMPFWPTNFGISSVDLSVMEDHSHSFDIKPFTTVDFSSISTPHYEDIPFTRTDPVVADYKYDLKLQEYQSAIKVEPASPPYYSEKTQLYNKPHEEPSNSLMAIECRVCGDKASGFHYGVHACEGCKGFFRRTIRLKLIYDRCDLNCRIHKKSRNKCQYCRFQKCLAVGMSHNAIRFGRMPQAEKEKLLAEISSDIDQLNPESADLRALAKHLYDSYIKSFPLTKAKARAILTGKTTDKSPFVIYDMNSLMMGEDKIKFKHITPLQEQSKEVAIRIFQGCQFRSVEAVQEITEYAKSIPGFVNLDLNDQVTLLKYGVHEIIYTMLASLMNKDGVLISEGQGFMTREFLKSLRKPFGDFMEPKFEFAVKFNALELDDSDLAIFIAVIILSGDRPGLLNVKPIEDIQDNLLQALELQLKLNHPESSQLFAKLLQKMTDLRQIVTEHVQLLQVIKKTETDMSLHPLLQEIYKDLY

For experiment [4], the target named is Vitamin D3 receptor (Homo sapiens) (UniProt P11473). Nature of the experiment: qHTS assay for small molecule antagonists of vitamin D receptor signaling (AID 588541; calls by dose curve;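 further: receptor activated by calcitriol during compound treatment; on the % scale 0 is the no-effect control and ±100 the full control effect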). The conditions noted are these: HEK293T VDR-UAS-bla, beta-lactamase ratio, antagonist mode; series mostly up to 76.7 µM. Summed up:
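VDR-UAS-bla HEK293T cells in 2% charcoal-stripped FBS were stimulated with 1-alpha,25-dihydroxyvitamin D3 (3 nM final) plus compound for 16 h at 37 C. The beta-lactamase CCF4 readout was normalized to 50 nM agonist and DMSO, and Hill fits gave IC50.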

Experiment [5] has the same target. Nature of the experiment: qHTS assay for small molecule agonists of vitamin D receptor signaling (AID 588543; calls by dose curve;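 further: 0% = DMSO basal and 100% = reference agonist control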). To be noted: HEK293T VDR-UAS-bla, beta-lactamase ratio, 16 h; series mostly up to 76.8 µM. The gist of the method:
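β-lactamase reporter, VDR-UAS-bla HEK293T, agonist mode. Cells plated 5 h at 37 °C, compound titration 16 h at 37 °C, CCF4 dye 2 h RT, ratio 460/530 nm. Hill fit → EC50, efficacy vs 50 nM 1α,25-(OH)2D3.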

Experiment [6] is described as follows: qHTS assay for small molecule agonists of retinoid X receptor alpha signaling (AID 588544; calls by dose curve;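 on activation: 0% = DMSO basal wells and 100% = reference agonist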). The conditions noted are these: HEK293T RXRa-UAS-bla, beta-lactamase reporter, 18 h; 530 nm emission.
Experiment [7] has as its target Retinoic acid receptor RXR-alpha (Homo sapiens) (UniProt P19793). The experiment is described as above. To be noted: HEK293T RXRa-UAS-bla, beta-lactamase reporter, 18 h; series mostly up to 76.7 µM.
In experiment [8] the target is Thyroid hormone receptor beta (Homo sapiens) (UniProt P10828). Put plainly: qHTS assay for small molecule agonists of thyroid hormone receptor beta signaling (AID 588545; calls by dose curve). The conditions noted are these: TR-UAS-bla GripTite HEK 293, beta-lactamase ratio, agonist mode, 18 h; series mostly up to 76.7 µM. The gist of the method: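 Agonist-mode beta-lactamase reporter assay, HEK 293 cells, 2% charcoal/dextran FBS; cells plated 4 hrs, compound 18 hrs at 37 C, CCF4 2 hrs RT. Normalized to 10 nM T3 (100%) and DMSO (0%); Hill fit gives EC50, efficacy.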
Sequence of Thyroid hormone receptor beta (Homo sapiens) (P10828 whole entry, looked up): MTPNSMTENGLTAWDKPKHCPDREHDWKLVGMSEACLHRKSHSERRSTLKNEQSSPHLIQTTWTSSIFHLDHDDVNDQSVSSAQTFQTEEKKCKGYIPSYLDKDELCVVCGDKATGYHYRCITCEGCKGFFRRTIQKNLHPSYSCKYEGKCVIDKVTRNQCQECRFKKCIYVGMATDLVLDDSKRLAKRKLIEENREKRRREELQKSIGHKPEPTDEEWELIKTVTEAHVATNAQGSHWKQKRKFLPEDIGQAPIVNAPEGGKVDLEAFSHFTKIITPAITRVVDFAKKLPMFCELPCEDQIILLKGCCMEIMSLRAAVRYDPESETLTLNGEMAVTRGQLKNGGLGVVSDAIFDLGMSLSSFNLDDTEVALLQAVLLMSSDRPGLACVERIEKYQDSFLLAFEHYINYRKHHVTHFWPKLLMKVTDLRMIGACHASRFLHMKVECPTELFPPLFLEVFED

A short description of experiment [9]: qHTS assay for small molecule antagonists of retinoid X receptor alpha signaling (AID 588546; active means well fitted inhibition curve with a large enough effect in the signal ratio, with a control signal flat, not every such curve was filed as active; the % refers to the signal ratio;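 further: cells stimulated with 9-cis-retinoic acid as agonist; on the % scale 0 is the no-effect control and ±100 the full control effect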). The conditions noted are these: HEK293T RXRa-UAS-bla, beta-lactamase ratio, antagonist mode; measured here: W530 green channel, cytotoxicity proxy. Summed up: (§2)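 Beta-lactamase reporter inhibition, read as CCF4 fluorescence ratio (ex 405, em 460/530 nm) after 2 h at RT. HEK293T UAS-bla cells, 2500/well, were stimulated with 9-cis-RA at 500 or 100 nM final alongside test compound for 18 h at 37 C.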

Experiment [10] in a line: qHTS assay for small molecule activators of the p53 signaling pathway (AID 651743; active means well fitted activation curve with a large enough effect in the signal ratio, not every such curve was filed as active; the % refers to the signal ratio; further: % of control where 0% means no effect). To be noted: HCT-116 p53RE-bla, beta-lactamase FRET ratio, 16 h; activation: stronger effect = higher value. Summed up: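 HCT-116 p53RE-bla, 4,000 cells/well; 5 h settle; cpd/DMSO 16 h, 37 C; LiveBLAzer B/G 2 h RT; fluorescence intensity.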
A short description of experiment [11]: qHTS assay for small molecule activators of the nuclear factor-kappa B (NF-kB) signaling pathway (AID 651749; active means well fitted activation curve with a large enough effect in the signal ratio; the % refers to the signal ratio; further: % of control where 0% means no effect). To be noted: NF-kB-bla ME-180 cells, beta-lactamase FRET ratio, 16 h; activation: stronger effect = higher value. Summed up: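 Incubation lasted 16 hr at 37C in 5% CO2 after 23 nL compound addition to ME-180 NF-kB-bla cells. Activation appears as beta-lactamase-mediated FRET loss.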

The nature of experiment [12]: qHTS assay for environmental chemicals that activate the Aryl hydrocarbon Receptor (AhR) signaling pathway (AID 651777). Further: % of control where 0% means no effect; nearly all actives have a fitted effect of over 15% in size. The conditions noted are these: 1A2-DRE human hepatoma cells, luciferase, 24 h; activation: stronger effect = higher value. The gist of the method: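 Measured luciferase activity, read 30 min after One-Glo addition at room temperature, from human hepatoma cells bearing a dioxin response element–CYP1A2 promoter reporter and exposed to compound for 24 hr at 37 C.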

Experiment [13] can be described thus: qHTS assay for small molecule agonists of the antioxidant response element (ARE) signaling pathway measured by Nrf2-dependant transcriptional activity (AID 720636; active means well fitted curve in the direction sought with a large enough effect in the repeat runs; an effect the other way counts as inactive or inconclusive;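 further: HepG2 cells with an ARE-driven luciferase reporter; % of control where 0% means no effect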). To be noted: ARE-luc HepG2, Nrf2 luciferase reporter, 16 h; series mostly up to 92.4 µM. The gist of the method:
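In HepG2 cells engineered with an Nrf2-responsive luciferase gene, ARE induction was quantified as luminescence after 16 hr compound treatment at 37 C.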

The nature of experiment [14]: qHTS assay for small molecule agonists of the antioxidant response element (ARE) signaling pathway measured by Nrf2-dependant transcriptional activity - cell viability counter screen (AID 720653; active means well fitted curve in the direction sought with a large enough effect in the repeat runs; an effect the other way counts as inactive or inconclusive; further: on the % scale 0 is the no-effect control and ±100 the full control effect). The conditions noted are these: ARE-bla HepG2 viability, CellTiter-Glo ATP luminescence, 16 h; max response: stronger effect = lower value. Summed up:
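ARE-bla HepG2 cells treated with compounds for 16 h at 37C; this counter screen measures viability as intracellular ATP by CellTiter-Glo luminescence after 30 min at room temperature.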

Experiment [15] in a line: qHTS assay for cell viability of HEK293 cells (AID 743288). Further: on the % scale 0 is the no-effect control and ±100 the full control effect; nearly all actives have a fitted effect of over 50% in size. To be noted: ATP luminescence (CellTiter-Glo), 18 h; max response: stronger effect = lower value. The gist of the method:
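Environmental chemicals tested in qHTS format against parental HEK293 cells; 18 h treatment, 37 C; read-out ATP luminescence (CellTiter-Glo), 30 min RT development.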

A short description of experiment [16]: qHTS assay for cell viability of the p53RE-bla HCT-116 cell line (AID 743292). Further: on the % scale 0 is the no-effect control and ±100 the full control effect; nearly all actives have a fitted effect of over 55% in size. The conditions noted are these: p53RE-bla HCT-116 viability, ATP luminescence, 16 h; series mostly up to 95 µM. The gist of the method:
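Intracellular ATP of p53RE-bla HCT-116 cells measured by luciferase luminescence following 16 h compound incubation at 37 C; DMSO-only wells served as vehicle controls.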

For experiment [17], the target named is Nuclear receptor subfamily 1 group I member 2 (Rattus norvegicus) (UniProt Q9R1A7). Nature of the experiment: qHTS assay for small molecule activators of the rat pregnane X receptor (rPXR) signaling pathway (AID 651751; call rule not given here; further: 0% is about no effect). The conditions noted are these: rPXR reporter cells, luciferase (One-Glo), 24 h.
Sequence of Nuclear receptor subfamily 1 group I member 2 (Rattus norvegicus) (Q9R1A7 whole entry, looked up): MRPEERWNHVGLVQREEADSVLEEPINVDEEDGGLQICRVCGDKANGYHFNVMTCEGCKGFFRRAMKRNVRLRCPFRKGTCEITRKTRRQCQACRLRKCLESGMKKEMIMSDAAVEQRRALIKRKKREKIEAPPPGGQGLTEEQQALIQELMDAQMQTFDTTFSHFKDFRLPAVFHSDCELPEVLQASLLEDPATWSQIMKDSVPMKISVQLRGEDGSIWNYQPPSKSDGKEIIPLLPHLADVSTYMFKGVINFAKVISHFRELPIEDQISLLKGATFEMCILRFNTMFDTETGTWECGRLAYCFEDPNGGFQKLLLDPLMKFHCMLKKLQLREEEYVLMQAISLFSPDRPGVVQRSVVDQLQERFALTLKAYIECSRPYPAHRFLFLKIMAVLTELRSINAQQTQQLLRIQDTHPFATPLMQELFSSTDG
A short description of experiment [18]: qHTS assay for small molecule activators of the human pregnane X receptor (PXR) signaling pathway (AID 720659; call rule not given here; further: 0% is about no effect). To be noted: DPX-2 HepG2 CYP3A4-luciferase, 24 h; series mostly up to 92.3 µM.
Experiment [19] concerns the target Retinoic acid receptor RXR-alpha (Homo sapiens) (UniProt P19793). Nature of the experiment: qHTS assay for small molecule antagonists of retinoid X receptor alpha signaling (AID 588546).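 Further: cells stimulated with 9-cis-retinoic acid as agonist; on the % scale 0 is the no-effect control and ±100 the full control effect.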 The conditions noted are these: HEK293T RXRa-UAS-bla, beta-lactamase ratio, antagonist mode. The gist of the method:
as §2

The target of experiment [20] is Peroxisome proliferator-activated receptor alpha (Homo sapiens) (UniProt Q07869). Nature of the experiment: qHTS assay for small molecule agonists of the peroxisome proliferator-activated receptor alpha (PPARalpha) signaling pathway (AID 651778). Further: % of control where 0% means no effect. To be noted: PathHunter PPARalpha complementation, chemiluminescence, 6 h; max response: stronger effect = higher value. The gist of the method: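 Enzyme-fragment complementation assay in which ligand-bound PPARalpha translocates and forms an active enzyme that generates chemiluminescence. Cells were plated overnight, exposed to compound for 6 hr at 37 C, and then given detection reagent for 60 min at room temperature.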
Sequence of Peroxisome proliferator-activated receptor alpha (Homo sapiens) (Q07869 whole entry, looked up, the tested form may be a part): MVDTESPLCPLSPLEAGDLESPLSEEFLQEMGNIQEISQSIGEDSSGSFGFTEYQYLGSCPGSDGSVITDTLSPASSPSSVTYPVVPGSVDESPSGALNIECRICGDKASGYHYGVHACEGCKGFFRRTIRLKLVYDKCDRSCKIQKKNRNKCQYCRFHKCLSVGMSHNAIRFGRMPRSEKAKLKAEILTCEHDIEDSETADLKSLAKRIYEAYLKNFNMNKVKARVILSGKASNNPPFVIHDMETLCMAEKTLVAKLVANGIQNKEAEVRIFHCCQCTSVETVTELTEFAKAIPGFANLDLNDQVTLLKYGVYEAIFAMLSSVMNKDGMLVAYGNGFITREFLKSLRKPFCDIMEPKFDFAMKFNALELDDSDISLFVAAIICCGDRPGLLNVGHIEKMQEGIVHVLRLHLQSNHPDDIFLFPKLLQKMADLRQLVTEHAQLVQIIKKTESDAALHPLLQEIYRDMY

Sequence of Peroxisome proliferator-activated receptor delta (Homo sapiens) (Q03181 whole entry, looked up): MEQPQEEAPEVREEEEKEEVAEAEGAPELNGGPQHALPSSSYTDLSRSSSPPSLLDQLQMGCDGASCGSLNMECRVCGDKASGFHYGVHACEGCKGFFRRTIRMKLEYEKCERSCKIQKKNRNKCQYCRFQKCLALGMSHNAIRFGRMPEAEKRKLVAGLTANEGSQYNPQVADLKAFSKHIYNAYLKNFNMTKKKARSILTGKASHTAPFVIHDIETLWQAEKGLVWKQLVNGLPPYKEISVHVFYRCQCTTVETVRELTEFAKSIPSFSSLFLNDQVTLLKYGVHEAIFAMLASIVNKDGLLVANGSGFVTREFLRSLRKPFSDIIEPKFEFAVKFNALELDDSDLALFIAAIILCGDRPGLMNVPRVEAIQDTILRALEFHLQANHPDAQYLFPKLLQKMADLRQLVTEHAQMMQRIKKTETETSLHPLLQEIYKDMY
Sequence of Retinoic acid receptor RXR-alpha (Homo sapiens) (P19793 whole entry, looked up): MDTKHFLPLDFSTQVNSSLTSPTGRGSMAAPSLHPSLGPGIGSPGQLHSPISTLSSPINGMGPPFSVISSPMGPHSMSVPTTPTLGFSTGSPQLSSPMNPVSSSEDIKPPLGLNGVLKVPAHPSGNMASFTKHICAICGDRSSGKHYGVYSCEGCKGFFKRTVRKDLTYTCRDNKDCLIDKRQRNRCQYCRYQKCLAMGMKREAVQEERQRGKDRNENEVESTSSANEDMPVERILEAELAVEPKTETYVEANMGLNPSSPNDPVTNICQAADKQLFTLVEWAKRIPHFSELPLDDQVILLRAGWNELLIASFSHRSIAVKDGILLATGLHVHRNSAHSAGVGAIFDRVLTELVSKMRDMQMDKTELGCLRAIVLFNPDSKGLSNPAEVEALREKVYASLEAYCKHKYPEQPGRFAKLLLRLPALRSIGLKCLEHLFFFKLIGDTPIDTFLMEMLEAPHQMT
Sequence of Vitamin D3 receptor (Homo sapiens) (P11473 whole entry, looked up): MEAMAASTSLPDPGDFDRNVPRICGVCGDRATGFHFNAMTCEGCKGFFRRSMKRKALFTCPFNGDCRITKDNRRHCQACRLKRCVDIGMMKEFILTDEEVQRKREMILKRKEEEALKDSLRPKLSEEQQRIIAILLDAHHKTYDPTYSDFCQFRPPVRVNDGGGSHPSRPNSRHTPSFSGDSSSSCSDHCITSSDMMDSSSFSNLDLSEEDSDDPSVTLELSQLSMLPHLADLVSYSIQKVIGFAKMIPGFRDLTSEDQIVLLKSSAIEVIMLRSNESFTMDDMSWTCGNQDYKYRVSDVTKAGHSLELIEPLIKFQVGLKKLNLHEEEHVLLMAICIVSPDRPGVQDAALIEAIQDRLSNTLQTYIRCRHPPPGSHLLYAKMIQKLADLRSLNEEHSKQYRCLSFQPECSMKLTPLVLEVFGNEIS

With `CC1(C)C(=O)NC(=O)N1CO`, the max response in experiment [1] is 11.7%; in [6], -10.3%; in [9], -6.79%; in experiment [14] it was -2.23% (inactive); in [15] it was -2.85% (inactive); in experiment [17], 1.33% (inactive). In addition, the Potency result in [2], in experiment [4], in experiment [7], in [8], in experiment [13] and in experiment [16] was “inactive” each time. The outcome in experiment [3], in experiment [5] and in experiment [18] was inactive. The values for the activation in experiment [10], in experiment [11] and in experiment [12] were -0.511% (inactive), -2.55% (inactive) and 1.93% (inactive), respectively.

Regarding `OCCC(F)(F)C(F)(F)C(F)(F)C(F)(F)C(F)(F)C(F)(F)C(F)(F)C(F)(F)F`, the max response in experiment [1] is -9.21%; in [6], -23.4%; in experiment [9] it was -18.9%; in [19], -9.11% (inactive); in experiment [20], 0.874% (inactive); in experiment [14] it was -8.07% (inactive). Moreover, the max response in [15] is -9.6% (inactive); in [17], -1.29% (inactive). Besides, the Potency entry in experiment [2], in [4], in experiment [7], in experiment [8] and in experiment [13] was “inactive” in each case. Further, in experiment [5], the result was inactive. Besides, the activation in experiment [10] was 2.93% (inactive); in experiment [11], 1.52% (inactive); in experiment [12] it was 0.162% (inactive).

In the case of `C=CC(=O)NC(C)(C)CS(=O)(=O)O`, the max response was 15.1% and -58.6% in experiment [1]; -14.1% and -12.4% in [6]; 6.06% and 6.67% in experiment [9]; -8.43% (inactive) and -30.3% (inactive) in experiment [19]; 2.58% (inactive) and -1.53% (inactive) in experiment [20]; -6.76% (inactive) and -9.12% (inactive) in experiment [14]. Also, the max response in [15] is -20.6% (inactive) and -8.34% (inactive); in experiment [17] it was -5.7% (inactive) and -3.87% (inactive). Further, the Potency entry in [2], in experiment [4], in experiment [7], in experiment [13] and in [16] was “inactive” in each case. Moreover, the outcome in experiment [3] and in experiment [18] was inactive. For the same molecule, the activation was 2.63% (inactive) and -4% (inactive) in experiment [10]; -1.64% (inactive) and -0.911% (inactive) in experiment [11]; 1.15% (inactive) and -0.952% (inactive) in experiment [12].

Regarding `Cc1ccc(C(C)(C)C)c(O)c1`, the outcome in experiment [3] and in experiment [5] was inactive. Further, the max response in experiment [6] was -12.1%; in experiment [9] it was -16%; in [19], -3.16% (inactive); in [20] it was -0.656% (inactive); in [14], 6.52% (inactive); in experiment [17] it was 1.73% (inactive). In addition, the Potency entry in [7], in experiment [8], in [13] and in experiment [16] was “inactive” throughout. In addition, the activation was -4.17% (inactive) in experiment [10], 0.363% (inactive) in [11] and 1.48% (inactive) in experiment [12].

Regarding `CCCOC(=O)c1ccc(C(=O)OCCC)nc1`, the outcome in experiment [3], in experiment [5] and in [18] was inactive. Moreover, the Potency result in experiment [4] and in experiment [13] was “inactive” throughout. The max response is 6.56% in [9]; -17.9% (inactive) in [19]; -0.236% (inactive) in [20]; 22.4% (inactive) in [14]; -23.4% (inactive) in experiment [15]; -3.51% (inactive) in experiment [17]. Further, the activation in experiment [10] was -3.13% (inactive); in experiment [11], 1.57% (inactive); in experiment [12], -2.64% (inactive).

Values taken from PubChem BioAssay (NCATS).
